Only a selection was taken, and the strongest signals are over-represented in it overall.

The results in this text go back to the supplement of paper PMC8728848.

Experiment in all cases: glycan array binding signal (z-score within array); higher = stronger binding
Conditions in all cases: glycan notation: IUPAC condensed, linker removed

For one experiment, the target named is Glc(a1-2)Glc(a1-2)Glc. In outline:
(§1)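 The binding signal is a Z-score computed within each array. Data were drawn from 3228 arrays in the Consortium for Functional Glycomics database, restricted to those with a known protein sequence. Scores were averaged over arrays of the same protein sequence at different concentrations or buffers, and over linkers, and negative values can be taken as non-binding.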

In experiment [1] the target is Glc(a1-4)Glc(a1-4)Glc(a1-4)Glc(a1-4)Glc(a1-4)Glc(a1-4)Glc(a1-4)Glc(a1-4)Glc(a1-4)Glc. Put shortly:
as §1

Experiment [2] addresses Glc(b1-2)Glc(b1-2)Glc(b1-2)Glc(b1-2)Glc. Put shortly: as §1
For experiment [3], the target named is Glc(b1-2)Glc(b1-2)Glc(b1-2)Glc(b1-2)Glc(b1-2)Glc(b1-2)Glc(b1-2)Glc(b1-2)Glc. In outline:
as §1

Experiment [4] concerns the target Glc(b1-2)Glc(b1-2)Glc(b1-2)Glc(b1-2)Glc(b1-2)Glc(b1-2)Glc(b1-2)Glc(b1-2)Glc(b1-2)Glc(b1-2)Glc. In outline:
as §1

Experiment [5] concerns the target Glc(b1-3)[Glc(b1-6)]Glc(a1-3)Glc(b1-3)[Glc(b1-6)]Glc. In outline: as §1
In experiment [6] the target is Glc(b1-4)Glc(b1-4)Glc(b1-3)Glc. Put shortly:
as §1

The target in experiment [7] is Glc(b1-4)Glc(b1-4)Glc(b1-4)Glc(b1-4)Glc. In outline: as §1
Experiment [8] concerns the target Glc(b1-4)Glc(b1-4)Glc(b1-4)Glc(b1-4)Glc(b1-4)Glc(b1-4)Glc(b1-4)Glc(b1-4)Glc(b1-4)Glc. In outline: as §1
In experiment [9] the target is Glc(b1-4)Glc(b1-4)Glc(b1-4)Glc(b1-4)Glc(b1-4)Glc(b1-4)Glc(b1-4)Glc(b1-4)Glc(b1-4)Glc(b1-4)Glc(b1-4)Glc(b1-4)Glc. In outline:
as §1

The next experiment addresses Glc(b1-6)Glc(b1-6)Glc. In outline: as §1
Experiment [10] has as its target Glc(b1-6)Glc(b1-6)Glc(b1-6)Glc(b1-6)Glc(b1-6)Glc(b1-6)Glc(b1-6)Glc(b1-6)Glc(b1-6)Glc. In outline: as §1
Experiment [11] concerns the target Glc(b1-3)Glc(b1-3)Glc(b1-3)Glc(b1-3)Glc(b1-3)Glc(b1-3)Glc(b1-3)Glc(b1-3)Glc(b1-3)Glc(b1-3)Glc(b1-3)Glc(b1-3)Glc. Put shortly:
as §1

Experiment [12] has as its target Glc(a1-2)Glc(a1-2)Glc(a1-2)Glc(a1-2)Glc. In outline: as §1
Experiment [13] addresses Glc(b1-2)Glc(b1-2)Glc(b1-2)Glc(b1-2)Glc(b1-2)Glc. In outline:
as §1

The target in experiment [14] is Glc(a1-2)Glc(a1-2)Glc(a1-2)Glc(a1-2)Glc(a1-2)Glc(a1-2)Glc(a1-2)Glc(a1-2)Glc. Put shortly:
as §1

The target in experiment [15] is Glc(a1-3)Glc(a1-3)Glc(a1-3)Glc(a1-3)Glc(a1-3)Glc(a1-3)Glc(a1-3)Glc(a1-3)Glc(a1-3)Glc(a1-3)Glc(a1-3)Glc. Put shortly: as §1
Experiment [16] deals with Glc(a1-4)Glc(a1-4)Glc(a1-4)Glc. In outline:
as §1

Experiment [17] deals with Glc(a1-4)Glc(a1-4)Glc(a1-4)Glc(a1-4)Glc(a1-4)Glc. Put shortly:
as §1

The target in experiment [18] is Glc(a1-4)Glc(a1-4)Glc(a1-4)Glc(a1-4)Glc(a1-4)Glc(a1-4)Glc(a1-4)Glc. Put shortly: as §1
Experiment [19] concerns the target Glc(a1-4)Glc(a1-4)Glc(a1-4)Glc(a1-4)Glc(a1-4)Glc(a1-4)Glc(a1-4)Glc(a1-4)Glc(a1-4)Glc(a1-4)Glc(a1-4)Glc. In outline: as §1
The target of experiment [20] is Glc(b1-3)Glc(b1-3)Glc(b1-3)Glc(b1-3)Glc(b1-3)Glc. In outline:
as §1

In experiment [21] the target is Glc(b1-3)Glc(b1-3)Glc(b1-3)Glc(b1-3)Glc(b1-3)Glc(b1-3)Glc(b1-3)Glc. In outline:
as §1

Another experiment has as its target Glc(b1-4)Glc(b1-4)Glc. Put shortly:
as §1

The target in experiment [22] is Glc(b1-4)Glc(b1-4)Glc(b1-4)Glc(b1-4)Glc(b1-4)Glc(b1-4)Glc(b1-4)Glc(b1-4)Glc. Put shortly:
as §1

Experiment [23] concerns the target Glc(a1-3)Glc(a1-3)Man(a1-2)Man(a1-2)Man(a1-3)[Man(a1-3)[Man(a1-6)]Man(a1-6)]Man(b1-4)GlcNAc. Put shortly:
as §1

Experiment [24] addresses Glc(a1-4)Glc(a1-4)Glc(a1-4)Glc(a1-4)Glc. In outline: as §1
Experiment [25] has as its target Glc(a1-4)Glc(a1-4)Glc(a1-4)Glc(a1-4)Glc(a1-4)Glc(a1-4)Glc. In outline: as §1
Experiment [26] concerns the target Glc(b1-3)Glc(b1-3)Glc(b1-3)Glc. In outline: as §1
Another experiment has as its target Glc(a1-4)Glc. Put shortly: as §1
The target of another experiment is Glc(a1-6)Glc. In outline: as §1
Experiment [27] addresses Glc(b1-3)Glc(b1-3)Glc(b1-3)Glc(b1-3)Glc. Put shortly: as §1
Experiment [28] deals with Glc(b1-3)Glc(b1-3)Glc(b1-3)Glc(b1-3)Glc(b1-3)Glc(b1-3)Glc(b1-3)Glc(b1-3)Glc(b1-3)Glc(b1-3)Glc. In outline:
as §1

Experiment [29] concerns the target Glc(b1-3)Glc(b1-3)Glc(b1-3)Glc(b1-3)Glc(b1-3)Glc(b1-3)Glc(b1-3)Glc(b1-3)Glc(b1-3)Glc(b1-3)Glc(b1-3)Glc. Put shortly:
as §1

Experiment [30] concerns the target Glc(b1-3)Glc(b1-3)Glc(b1-3)Glc(b1-3)Glc(b1-3)Glc(b1-3)Glc(b1-3)[Glc(b1-6)]Glc(b1-3)Glc. In outline:
as §1

The target in experiment [31] is Glc(b1-6)Glc(b1-6)Glc(b1-6)Glc(b1-6)Glc(b1-6)Glc(b1-6)Glc(b1-6)Glc. Put shortly: as §1
The target in experiment [32] is Glc(b1-6)Glc(b1-6)Glc(b1-6)Glc(b1-6)Glc(b1-6)Glc(b1-6)Glc(b1-6)Glc(b1-6)Glc. Put shortly:
as §1

Experiment [33] addresses Man(b1-4)Man(b1-4)Man(b1-4)Man. In outline:
as §1

B1: Unk16A (Cellvibrio mixtus), Q336L6 (protein)
chain: VAYNTTGASSSAASSSAPSSASSSSSSAAPVLLSQGRPVTASSNFQPAANAVDGNGGTRWESTHGVSPSWIMVDLGSSKNLSQVIIDWEAANAANYLVQASNNGMSWTTLKIITTGAFGDRTDTHSVAGNYRYVRIYATARSAGNQWGYSIWELKITGN
In the case of B1, the “glycan array binding signal (z-score)” value in the experiment with Glc(a1-2)Glc(a1-2)Glc is -0.668; in [1], -0.662; in experiment [2], 2.23; in experiment [3] it was 3.49; in experiment [4], 2.77; in experiment [5], 4.32. Besides, the “glycan array binding signal (z-score)” value in experiment [6] is -0.192; in experiment [7] it was -0.479; in experiment [8], -0.167; in experiment [9], -0.398; with Glc(b1-6)Glc(b1-6)Glc, -0.248; in [10] it was 0.062.

B2: DC-SIGNR (Homo sapiens), Q9H2X3 (protein)
chain: QVSKVPSSLSQEQSEQDAIYQNLTQLKAAVGELSEKSKLQEIYQELTQLKAAVGELPEKSKLQEIYQELTRLKAAVGELPEKSKLQEIYQELTRLKAAVGELPEKSKLQEIYQELTRLKAAVGELPEKSKLQEIYQELTELKAAVGELPEKSKLQEIYQELTQLKAAVGELPDQSKQQQIYQELTDLKTAFERLCRHCPKDWTFFQGNCYFMSNSQRNWHDSVTACQEVRAQLVVIKTAEEQNFLQLQTSRSNRFSWMGLSDLNQEGTWQWVDGSPLSPSFQRYWNSGEPNNSGNEDCAEFSGSGWNDNRCDVDNYWICKKPAACFRDE
With B2, the “glycan array binding signal (z-score)” value was 1.64 in experiment [3] and -0.981 in experiment [11].

B3: DC-SIGN (Homo sapiens), Q9NNX6 (protein)
chain: QVSKVPSSISQEQSRQDAIYQNLTQLKAAVGELSEKSKLQEIYQELTQLKAAVGELPEKSKLQEIYQELTRLKAAVGELPEKSKLQEIYQELTWLKAAVGELPEKSKMQEIYQELTRLKAAVGELPEKSKQQEIYQELTRLKAAVGELPEKSKQQEIYQELTRLKAAVGELPEKSKQQEIYQELTQLKAAVERLCHPCPWEWTFFQGNCYFMSNSQRNWHDSITACKEVGAQLVVIKSAEEQNFLQLQSSRSNRFTWMGLSDLNQEGTWQWVDGSPLLPSFKQYWNRGEPNNVGEEDCAEFSGNGWNDDKCNLAKFWICKKSAASCSRDEEQFLSPAPATPNPPPA
In the case of B3, the “glycan array binding signal (z-score)” value is -0.838 in experiment [12] and 2.48 in experiment [13].

B4: Pul13 (Thermotoga maritima), O33840 (protein)
chain: ETTIVVHYHRYDGKYDGWNLWIWPVEPVSQEGKAYQFTGEDDFGKVAVVKLPMDLTKVGIIVRLNEWQAKDVAKDRFIEIKDGKAEVWILQGVEEIFYEKP
On to B4, for which the “glycan array binding signal (z-score)” value in experiment [14] is -0.351; in experiment [15], -0.3; in [16], 2.43; in [17], 3.61; in [18], 4.12; in experiment [19], 3.44. In addition, the “glycan array binding signal (z-score)” value (in experiment [20]; in experiment [21]; with Glc(b1-4)Glc(b1-4)Glc; in experiment [22]; in [10]) was -0.351 throughout.

B5: Malectin (Homo sapiens), Q14165 (protein)
chain: MLGAWAVEGTAVALLRLLLLLLPPAIRGPGLGVAGVAGAAGAGLPESVIWAVNAGGEAHVDVHGIHFRKDPLEGRVGRASDYGMKLPILRSNPEDQILYQTERYNEETFGYEVPIKEEGDYVLVLKFAEVYFAQSQQKVFDVRLNGHVVVKDLDIFDRVGHSTAHDEIIPMSIRKGKLSVQGEVSTFTGKLYIEFVKGYYDNPKVCALYIMAGTVDDVPKLQPHPGLEKKEEEEEEEEYDEGSNLKKQTNKNRVQSGPRTPNPYASDNSSLMFPILVAFGVFIPTLFCLCRL
Take B5: the “glycan array binding signal (z-score)” value in experiment [23] is 5.02; in experiment [24] it was -0.172; in [25] it was -0.012; in experiment [26], -0.337; with Glc(b1-4)Glc(b1-4)Glc it was -0.412.

B6: Dectin-1 (Homo sapiens), Q9BXN2 (protein)
chain: TMAIWRSNSGSNTLENGYFLSRNKENHSQPTQSSLEDSVTPTKAVKTTGVLSSPCPPNWIIYEKSCYLFSMSLNSWDGSKRQCWQLGSNLLKIDSSNELGFIVKQVSSQPDNSFWIGLSRPQTEVPWLWEDGSTFSSNLFQIRTTATQENPSPNCVWIHVSVIYDQLCSVPSYSICEKKFSM
For the molecule B6, the “glycan array binding signal (z-score)” value with Glc(a1-4)Glc is -0.145; with Glc(a1-6)Glc, -0.145; in experiment [2] it was -0.145; in experiment [27], -0.145; in experiment [28] it was 0.976; in experiment [29], 5. The “glycan array binding signal (z-score)” value was 9.53 in experiment [11]; -0.145 in [30]; -0.145 in experiment [22]; -0.145 in [31]; -0.145 in [32]; -0.082 in experiment [33].
